The source of these data is PubChem BioAssay (NCI).

Test systems include HCT-15 colon; HT29 colon; SNB-75 CNS; SNB-19 CNS; U251 CNS; PC-3 prostate; SK-MEL-5 melanoma; UACC-62 melanoma; LOX IMVI melanoma; SK-MEL-28 melanoma.
Test in all cases: NCI-60 one-dose screen, 48 h (100 = growth as untreated, 0 = no growth, -100 = all killed)
Common to all, as to settings: 10 µM unless noted

Compounds without any hit were thinned out: in the full panel of roughly 83,000, 20% have a hit.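 How to read the values: 0–100, growth inhibition (40 = 60% inhibited); 0, no net growth; -100 to 0, cell death (-40 = 40% of starting cells died; -100 = all dead).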 Unmarked numbers belong to inactive results. Active and inactive are the calls of the source. The calls were made as follows: active = growth percent below 10; inactive = the rest.

`O=C1/C(=C2/C=Nc3ccccc32)N(O)c2ccccc21`: the growth was 49.5% in the experiment on HCT-15 colon; 100% with HT29 colon; 102% with SNB-75 CNS; 93% with SNB-19 CNS; 84.9% in the experiment on U251 CNS; 51% with PC-3 prostate. The growth is 68% in the experiment with SK-MEL-5 melanoma, 33.6% in the experiment with UACC-62 melanoma, 33.5% with LOX IMVI melanoma and 92.8% in the experiment on SK-MEL-28 melanoma.
Regarding `COc1ccccc1N1C(=O)/C(=C/C2=Cc3ccccc3OC2)SC1=S`, the growth is 65.3% in the experiment with HCT-15 colon; 99.6% in the experiment on HT29 colon; 97.8% in the experiment with SNB-75 CNS; 91.1% with SNB-19 CNS; 95.7% in the experiment with U251 CNS; 77.1% in the experiment with PC-3 prostate. Further, the growth in the experiment on SK-MEL-5 melanoma was 97.7%; in the experiment on UACC-62 melanoma it was 86%; with LOX IMVI melanoma, 105%; in the experiment on SK-MEL-28 melanoma, 92.8%.
In the case of `Cc1ccc(N2CCN(C(=S)c3cccs3)CC2)cc1`, the growth in the experiment with HCT-15 colon was 96.3%; with HT29 colon it was 90.9%; with SNB-75 CNS, 94.3%; with SNB-19 CNS, 100%; in the experiment on U251 CNS, 96.3%; with PC-3 prostate, 92.9%. Moreover, the growth with SK-MEL-5 melanoma is 95.2%; in the experiment on UACC-62 melanoma it was 90.1%; in the experiment with LOX IMVI melanoma, 116%; with SK-MEL-28 melanoma, 102%.
As to `COc1ccc(-c2nc3sccn3c2-c2cc(-c3cc(OC)c(OC)c(OC)c3)on2)cc1`, the growth with HCT-15 colon was 96.9%; with HT29 colon, 86.1%; in the experiment with SNB-75 CNS, 77.4%; with SNB-19 CNS, 87.5%; in the experiment with U251 CNS, 107%; with PC-3 prostate, 58.9%. Moreover, the growth in the experiment with SK-MEL-5 melanoma was 68.7%; in the experiment with UACC-62 melanoma, 89.1%; in the experiment with LOX IMVI melanoma, 90.5%; in the experiment with SK-MEL-28 melanoma, 127%.
In the case of `COc1ccc(/C=C/c2c(C(=O)/C=C/c3ccc(F)cc3)c(C)nc3ccccc23)cc1`, the growth is 10.8% with HCT-15 colon; 23.6% with HT29 colon; 52.1% with SNB-75 CNS; 60.9% in the experiment with SNB-19 CNS; 49.6% in the experiment with U251 CNS; 41.7% in the experiment on PC-3 prostate. The growth in the experiment with SK-MEL-5 melanoma is 63.4%; in the experiment on UACC-62 melanoma, 46.8%; in the experiment with LOX IMVI melanoma, 19.7%; in the experiment on SK-MEL-28 melanoma, 55.3%.
`O=C1/C(=C\c2c[nH]c3ccccc23)c2ccccc2N1c1c(Cl)cccc1Cl`: the growth was 5.59% (active) in the experiment on HCT-15 colon; -29.6% (active) in the experiment on HT29 colon; 39.2% with SNB-75 CNS; 37% in the experiment on SNB-19 CNS; -34% (active) in the experiment with U251 CNS; 2.68% (active) in the experiment with PC-3 prostate. In addition, the growth with SK-MEL-5 melanoma is -39.2% (active); with UACC-62 melanoma it was -58.6% (active); with LOX IMVI melanoma, -100% (active); with SK-MEL-28 melanoma it was -30.6% (active).
In the case of `CNC(=O)CCN1CCN(CC/C=C2\c3ccccc3Sc3ccc(Cl)cc32)CC1`, the growth with HCT-15 colon is 63.2%; with HT29 colon, 58.2%; in the experiment with SNB-75 CNS, 74.3%; in the experiment on SNB-19 CNS it was 98.6%; in the experiment on U251 CNS, 77.8%; in the experiment with PC-3 prostate, 8.82% (active). Moreover, the growth is 79.6% with SK-MEL-5 melanoma, 60.4% with UACC-62 melanoma, 72% in the experiment with LOX IMVI melanoma and -51.5% (active) with SK-MEL-28 melanoma.
On to `COc1ccc2occ(C3=C(c4c[nH]c5ccccc45)C(=O)N(O)C3=O)c2c1`, for which the growth is 100% in the experiment on HCT-15 colon; 99.7% in the experiment with HT29 colon; 99.7% with SNB-75 CNS; 91.8% in the experiment on SNB-19 CNS; 91.7% with U251 CNS; 81.3% in the experiment with PC-3 prostate. Besides, the growth with SK-MEL-5 melanoma is 92.7%; in the experiment with UACC-62 melanoma it was 80.2%; in the experiment on LOX IMVI melanoma it was 58.4%; in the experiment with SK-MEL-28 melanoma it was 114%.
Regarding `COc1ccc(NC(=O)CSc2nnc(-c3cc(-c4ccc(S(N)(=O)=O)cc4)nc4ccccc34)n2-c2ccccc2)cc1`, the growth with HCT-15 colon was 89%; in the experiment with HT29 colon it was 86.4%; in the experiment with SNB-75 CNS it was 55.7%; in the experiment on SNB-19 CNS, 82.5%; in the experiment with U251 CNS, 85.5%; in the experiment with PC-3 prostate, 65.9%. The growth with SK-MEL-5 melanoma was 74.6%; in the experiment with UACC-62 melanoma it was 65.3%; with LOX IMVI melanoma it was 90.3%; with SK-MEL-28 melanoma, 80.6%.
For `CCOc1ccccc1-n1c(CN2CCN(C(=O)COc3ccc(CNCCCCCCN4C5CCCC4CC(OC(=O)Nc4cc(C)ccc4OC)C5)cc3)CC2)nc2ccccc2c1=O` (stereo not given), the growth was -84.4% (active) with HCT-15 colon; -85.6% (active) with HT29 colon; -99.2% (active) in the experiment with SNB-75 CNS; -89.9% (active) with SNB-19 CNS; -99.2% (active) in the experiment with U251 CNS; -85.6% (active) in the experiment on PC-3 prostate. The growth is -96.5% (active) in the experiment on SK-MEL-5 melanoma, -89.3% (active) with UACC-62 melanoma, -92% (active) in the experiment on LOX IMVI melanoma and -93% (active) in the experiment with SK-MEL-28 melanoma.
For the compound `N#C/C(=C\c1ccc(-c2ccccc2F)o1)c1nc(-c2ccco2)cs1`, the growth with HCT-15 colon is 62.1%; with HT29 colon, 95.5%; in the experiment on SNB-75 CNS it was 60.7%; in the experiment with SNB-19 CNS it was 95.2%; in the experiment on U251 CNS, 101%; in the experiment on PC-3 prostate, 78.4%. Besides, the growth in the experiment on SK-MEL-5 melanoma is 84.7%; in the experiment with UACC-62 melanoma, 83.9%; with LOX IMVI melanoma it was 93.7%; with SK-MEL-28 melanoma it was 104%.
For `Cc1ccc(Nc2nc(N)nc(CSCC(=O)NN)n2)cc1`, the growth in the experiment with HCT-15 colon is 101%; in the experiment on HT29 colon it was 106%; in the experiment on SNB-75 CNS, 85.2%; in the experiment with SNB-19 CNS, 98.5%; in the experiment with U251 CNS, 92.9%; in the experiment on PC-3 prostate, 93%. For the same compound, the growth was 101% in the experiment with SK-MEL-5 melanoma, 90.8% with UACC-62 melanoma, 95.2% with LOX IMVI melanoma and 99.9% in the experiment on SK-MEL-28 melanoma.
As to `N=C1C(c2nc(-c3ccc(Br)cc3)cs2)=C(O)CN1CC1CCCO1` (stereo not given), the growth in the experiment with HCT-15 colon was 89.5%; in the experiment on HT29 colon it was 97.5%; in the experiment on SNB-75 CNS, 78.5%; in the experiment on SNB-19 CNS, 87.4%; in the experiment on U251 CNS, 74.9%; in the experiment on PC-3 prostate, 7.86% (active). The growth in the experiment with SK-MEL-5 melanoma was 102%; in the experiment with UACC-62 melanoma, 105%; in the experiment with LOX IMVI melanoma it was 60.7%; in the experiment with SK-MEL-28 melanoma, 107%.
Regarding `COc1ccc(-c2ccc3c(c2)sc2nc(-c4ccc(F)cc4)cn23)cc1`, the growth is 74.9% in the experiment with HCT-15 colon; 82.8% in the experiment on HT29 colon; 98.9% in the experiment with SNB-75 CNS; 103% in the experiment with SNB-19 CNS; 83.3% with U251 CNS; 81.7% in the experiment with PC-3 prostate. For the same compound, the growth was 33.1% in the experiment on SK-MEL-5 melanoma, 65% with UACC-62 melanoma, 102% in the experiment with LOX IMVI melanoma and 105% with SK-MEL-28 melanoma.
